Compound activity: PubChem BioAssay, National Center for Advancing Translational Sciences (NCATS)
IL-1B inflam inh – inhibitors of inflammasome signaling (IL-1 beta secretion). 360,000 tested, 4.7% active. activity change, % at 57.5 µM. THP-1 LPS/ATP IL-1B secretion, AlphaLISA, 16 h; active compounds read low; in the data active means activity change below about -50%; inconclusive means mostly about -30% to -49%
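THP-1 cells pretreated 1 hr with compounds (up to 57.5 uM final), then stimulated with LPS (250 ng/mL final) plus ATP (1.25 mM final); secreted IL-1B measured by AlphaLISA after 16 hr, decreased signal indicating inhibition.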
TDP1 cell noCPT – qHTS for Inhibitors of human tyrosyl-DNA phosphodiesterase 1 (TDP1): qHTS in cells in absence of CPT; DT40 Tdp1-/- hTDP1 cells, no CPT, ATP luminescence, 48 h; Potency, µM (highest dose often 46.2 µM), actives largely listed as inhibitors; 420,000 tested, 15% active; further: nearly all actives have a fitted effect of over 55% in size
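Camptothecin absent (DMSO only). Human TDP1-complemented DT40 knockout cells, 400 cells/well, 37 °C for minimum 48 hr; ATP measured via CellTiter-Glo, 30 min dark incubation, luminescence.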
HT1080 IDH1KD tx – kills HT-1080 cells with IDH1 knockdown. 360,000 tested, 2% active. HT-1080 IDH1 knockdown viability, ATP luminescence, 48 h. Potency, µM (doses to about 46.1 µM), most hits filed as cytotoxic. AID 686971
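HT-1080-IDH1KD cells (IDH1 knocked down), 750/well in RPMI with 5% FBS, treated with compound 48 h at 37 degrees C. Viability by CellTiter-Glo luminescence, normalised to DMSO and no-cell wells; concentration-response curves classed.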
TDP1 cell CPT – growth inhibition of DT40 Tdp1-/-;hTDP1 cells with camptothecin (screen for TDP1 inhibitors); chicken DT40 Tdp1-/-;hTDP1 cells + 20 nM CPT, ATP luminescence, 48 h; 420,000 tested, 12% active; Potency, µM (titrated, usually from 46.2 µM), usual class: inhibitors; further: nearly all actives have a fitted effect of over 55% in size
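Cell growth measured by CellTiter-Glo luminescence after a minimum 48 h, 37 C compound exposure with 20 nM CPT in Tdp1-knockout DT40 cells stably expressing hTDP1, seeded 400/well; qHTS titration format.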
HT1080-NT tox – kills 2HG-producing HT-1080-NT fibrosarcoma cells; HT-1080-NT fibrosarcoma viability, CellTiter-Glo ATP luminescence, 48 h; Potency, µM (highest dose often 46.1 µM), actives largely listed as cytotoxic; 360,000 tested, 1.6% active;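 further: NT is the 2HG producing partner of a matched IDH1 knockdown line; nearly all actives have a fitted effect of over 55% in size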
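HT-1080-NT; 750 cells/well; 5% FBS RPMI; 48 h compound, 37 degrees C; CellTiter-Glo luminescence; curve fitting and curve-class assignment.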
Numbers stand for hits; . = inactive; ? = inconclusive; / = not tested or not shown; ! = not confirmed by another sample; [ ] = dose if it differs, or a comment. An excerpt weighted towards active compounds, which were near 19% of everything screened. Unless noted, the call rests on the fitted dose curve; in most records, active means well fitted curve in the direction sought with a large enough effect; inconclusive means small, poorly fitted or top-dose-only effect, or another doubt; inactive means no such curve, though single readings can be large; an effect the other way counts as inactive or inconclusive.

SMILES	IL-1B inflam inh	TDP1 cell noCPT	HT1080 IDH1KD tx	TDP1 cell CPT	HT1080-NT tox
Cc1ccc(CNC(=O)Cn2c(-c3cccs3)cc3cc(Cl)ccc32)cc1	/	23.1µM	/	?	/
CCN(c1ccccc1)S(=O)(=O)c1cc(C(=O)NCC(c2ccco2)N2CCCCC2)ccc1C (stereo unspecified)	-79	?	.	?	.
C=CCn1cc(C(=O)c2cc(Br)ccc2O)cc(C#N)c1=O	.	?	.	18µM	.
Cc1ccc(N(CC(=O)NC2CCCC2)C(=O)CNC(=O)c2cccs2)cc1C	.	.	.	.	.
Cc1ccc(C)c(N2CCN(S(=O)(=O)c3csc(C(N)=O)c3)CC2)c1	.	?	.	16µM!	.
CN(C(=O)c1ccccc1F)C(c1ccccc1)c1ccccc1	.	16µM	.	10µM	.
COc1cc(-c2cnc3c(NC(C)=O)cc(-c4cccc(C(=O)NCCO)c4)cn23)cc(OC)c1OC	.	10µM	.	16µM	.
CCOc1ccc(S(=O)(=O)Nc2cc(SCC(=O)O)c(O)c3ccccc23)cc1	.	4.6µM	23µM	3.7µM	23µM
CCn1c(/C=C\c2ccccc2C)nc2ccccc2c1=O	.	13µM	.	23µM	.
CCOC(=O)c1c(C2CC2)csc1NC(=O)COC(=O)c1ccc[n+]([O-])c1	.	?	.	.	.
Cc1ccc(S(=O)(=O)N2C[C@H]3C(=O)C[C@@H](c4ccccc4F)N(S(=O)(=O)c4ccc(C)cc4)[C@H]3C[C@H]2c2ccccc2F)cc1	.	10.3µM	.	8.2µM	.
CC(O)c1nc2ccccc2n1CCCOc1ccccc1 (stereo unspecified)	.	16µM	.	?	.
Cc1cc(C(=O)COC(=O)c2ccccc2Br)c(C)n1CC1CCCO1 (stereo unspecified)	.	?	.	?	.
Cc1cc(C)n2nc(C(=O)OCC(=O)NNC(=O)c3ccc(Cl)cc3)nc2n1	.	.	.	.	.
CC(C(=O)c1ccc(Br)cc1)[n+]1cccc(NC(=O)c2ccccc2)c1 (stereo unspecified)	?	?	.	?	.
Cc1cccn2c(=O)c3cc(C(=O)NCC4CCCO4)c(=N)n(Cc4cccnc4)c3nc12 (stereo unspecified)	.	26µM	.	18µM	.
Cc1cc(C)c(S(=O)(=O)n2nc(C)c(Br)c2C)c(C)c1	.	.	.	.	.
Cc1ccc(/C(O)=C2\C(=O)C(=O)N(CCCN3CCOCC3)C2c2ccccc2F)cc1 (stereo unspecified)	.	.	.	.	.
COc1ccc(C2=NC(C)(C)N(CC(=O)Nc3cc(OC)cc(OC)c3)C2=O)cc1	/	.	/	.	/
CCOC(=O)[C@@H]1[C@H]2COc3ccccc3[C@H]2N2C(=O)N(c3cccc(Cl)c3)C(=O)[C@@]12C	.	?	.	?	?
CCn1nc(C)c(C(=O)Nc2cc(Oc3cc(C)cc(C)c3)cc([N+](=O)[O-])c2)c1C	.	21µM	?	?	?
CCc1ccc(NC(=O)CSc2nc(C)cs2)cc1	.	?	.	.	.
O=C(N/N=C/c1ccc[nH]1)c1ccccc1[N+](=O)[O-]	.	.	.	.	.
C[C@@H]1CN([C@H](C)CO)C(=O)CCCn2nncc2CO[C@H]1CN(C)S(=O)(=O)c1ccc2ccccc2c1	.	?	.	.	.
CCC(C)(C)N1CC(=O)N(Cc2ccccc2)C(c2ccc(OC)cc2)C1=O (stereo unspecified)	.	18µM	.	9.2µM	.
SMILES	IL-1B inflam inh	TDP1 cell noCPT	HT1080 IDH1KD tx	TDP1 cell CPT	HT1080-NT tox
CC(O)CN1C(=O)C(CC(=O)Nc2ccc(Cl)cc2)SC1=Nc1ccccc1 (stereo unspecified)	-56	26µM	?	?	?
O=C(c1ccc(S(=O)(=O)N2CCCC2)cc1)N1CCN(c2cccc(Cl)c2)CC1	.	18.4µM	.	23.1µM	.
Cc1ccccc1OCC(=O)N(CC(C)C)c1c(N)n(CC(C)C)c(=O)[nH]c1=O	.	.	.	.	.
CCOC(=O)c1cnn(-c2nc(OCC)cc(OCC)n2)c1C	.	?	.	?	.
CC1CN(c2nc3c(c(=O)n(C)c(=O)n3C)n2Cc2c(Cl)cccc2Cl)CC(C)O1 (stereo unspecified)	.	?	.	?	.
Cc1cc(F)ccc1NC(=O)CCS(=O)(=O)c1cc2c3c(c1)CCN3C(=O)CC2	/	.	/	.	/
CC(C)c1ccc(Nc2c([N+](=O)[O-])c(=O)n(C)c3ccccc23)cc1	-65.9	?	.	.	.
CC(C)CC1(C)NC(=O)N(CC(=O)N2C(C)CCCC2C)C1=O (stereo unspecified)	.	.	.	.	.
C/C(=N\Nc1ccc([N+](=O)[O-])cc1[N+](=O)[O-])c1ccc(-n2nncc2C(C)(C)C)cc1	.	13µM	.	20.6µM	.
CCOC(=O)c1cccc(NS(=O)(=O)c2cc3c(cc2C)NC(=O)CO3)c1	/	18.4µM	/	18.4µM	/
CCCCn1c(N)c(N(CC(C)C)C(=O)c2ccco2)c(=O)[nH]c1=O	.	.	.	.	.
COc1ccccc1N1CCN(C(=O)C(C)CS(=O)(=O)c2ccc3c(c2)NC(=O)CS3)CC1 (stereo unspecified)	.	?	.	?	.
CCOc1ccc(OCC)c(NC(=O)CSc2nnc(C3CC3)n2CC)c1	.	?	.	.	.
Cc1ccc(C(C)c2c(C)c([N+](=O)[O-])cc(C)c2[N+](=O)[O-])cn1 (stereo unspecified)	.	?	.	?	.
Cc1cc(C)nc(-n2nc(C)c3c(C(=O)O)cc(-c4cccc(Br)c4)nc32)n1	.	.	.	.	.
CC(OC(=O)c1ccc(-c2ccc([N+](=O)[O-])cc2)o1)C(=O)NC(N)=O (stereo unspecified)	.	.	.	.	.
Cc1ccccc1CS(=O)(=O)c1ccc(C(=O)N2CCOCC2)cc1[N+](=O)[O-]	-88	12µM	.	?	.
COCCN(CCOC)C(=O)c1cc2c(=O)n3ccccc3nc2n1C	/	.	/	.	/
O=C(C1CC1)N1CCN(c2ccc(F)cc2)CC1	.	.	.	.	.
O=C(NCc1ccc(F)cc1F)[C@@H]1CCCN1C(=O)[C@@H]1CCCN1C(=O)c1ccccc1	-95	.	.	.	.
COc1cccc(-c2nnc(-c3ccccc3[N+](=O)[O-])o2)c1	.	?	.	.	.
Cc1ccc(C(=O)C(C)OC(=O)C2CCN(c3ccc(C(F)(F)F)cn3)CC2)cc1C (stereo unspecified)	.	?	.	?	.
COc1cc(-c2cnc3c(NC(C)=O)cc(-c4ccccc4CN(C)C)cn23)cc(OC)c1OC	.	18.4µM	?	23.1µM	?
